Experiment [1] is described as follows: qHTS assay to identify small molecule antagonists of the estrogen receptor alpha (ER-alpha) signaling pathway using the BG1 cell line in the presence of 0.1 nM 17-beta-estradiol - cell viability counter screen (AID 1259241). Also: nearly all actives have a fitted effect of over 40% in size. Also: potency is read from the fitted curve at half-maximal effect. In outline:
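Estradiol-stimulated (0.1 nM) VM7Luc4E2 cells exposed to compounds 22 hr; viability measured by fluorescence of cleaved CellTiter-Fluor substrate after 30 min.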

Experiment [2] deals with Estrogen receptor (Homo sapiens) (UniProt P03372). Briefly: qHTS assay to identify small molecule antagonists of the estrogen receptor alpha (ER-alpha) signaling pathway using the BG1 cell line in the presence of 0.1 nM 17-beta-estradiol (AID 1259244). Also: nearly all actives have a fitted effect of over 50% in size. Also: potency is read from the fitted curve at half-maximal effect. The essentials:
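Reporter is a stably transfected luciferase under four estrogen responsive elements in VM7Luc4E2 cells expressing native full-length ER-alpha; inhibition of 0.1 nM (final) 17beta-estradiol-driven signal over 22 h is read by luminescence.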
For orientation: In qHTS, concentration-response curves come from the screen itself.

The nature of experiment [3]: qHTS assay to identify small molecule phospholipidosis (PLD) inducers (AID 1259344; active = well fitted curve in the direction sought with a large enough effect; an effect the other way counts as inactive or inconclusive; also: potency is read from the fitted curve at half-maximal effect). In outline: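 After 4 h attachment on collagen I, HepG2 cells were dosed with compound alongside LipidTOX Red, kept 24 h at 37 C, fixed, and imaged for lamellar phospholipid pits.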
Experiment [4] can be described thus: qHTS assay to identify small molecule HDAC inhibitors (AID 1259364). Also: potency is read from the fitted curve at half-maximal effect.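 Also: wild-type HCT-116 cells with endogenous class I/II HDAC activity; nearly all actives have a fitted effect of over 45% in size.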 In outline:
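Quantitative high-throughput format: overnight-seeded HCT-116 cells got compounds for 2 hr at 37C; HDAC-Glo I/II reagent added, 30 min RT, luminescence measured.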

Experiment [5] in a line: qHTS assay to identify small molecule agonists of the sonic hedgehog signaling (Shh) pathway - cell viability counter screen (AID 1259366). Also: nearly all actives have a fitted effect of over 50% in size. Also: potency is read from the fitted curve at half-maximal effect. In outline: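 Same-well cytotoxicity read. Gli1-Luc reporter 3T3 cells; compounds 24hr, 37C/5% CO2; CellTiter-Fluor fluorescence.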
Experiment [6] is described as follows: qHTS assay to identify small molecule agonists of the sonic hedgehog signaling (Shh) pathway (AID 1259368; calls by dose curve;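 also: NIH/3T3-derived 3T3Gli1-Luc cells carrying a stable Gli1-driven firefly luciferase reporter; series mostly up to about 92 µM; nearly all actives have a fitted effect of over 15% in size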). The essentials:
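Quantitative high-throughput format using a Gli1-driven firefly luciferase reporter line derived from NIH/3T3 cells. After a 24 hr compound treatment at 37 C and 5% CO2, luminescence reported Gli1 response element activity.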

The nature of experiment [7]: qHTS assay to identify small molecule antagonists of the sonic hedgehog signaling (Shh) pathway (AID 1259369; calls by dose curve; also: nearly all actives have a fitted effect of over 45% in size; also: potency is read from the fitted curve at half-maximal effect). The essentials: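 Stable Gli1-Luc reporter NIH/3T3 clone; quantitative HTS in stimulated mode with conditioned medium. Luminescence measured after 24hr compound treatment at 37 C.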
The target in experiment [8] is Estrogen receptor beta (Homo sapiens) (UniProt Q92731). Briefly: qHTS assay to identify small molecule agonists of the estrogen receptor beta (ER-beta) signaling pathway (AID 1259377; active = well fitted activation curve with a large enough effect in the signal ratio in the repeat runs, not every such curve was filed as active; the % refers to the signal ratio). In outline: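 Read-out: beta-lactamase FRET fluorescence. Cell line: ER-beta-UAS-bla HEK293T in 2% charcoal-stripped FBS. Exposure: 16 hr at 37C. Substrate step: 2 h at room temperature.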
Estrogen receptor beta (Homo sapiens), sequence (Q92731 whole entry, looked up): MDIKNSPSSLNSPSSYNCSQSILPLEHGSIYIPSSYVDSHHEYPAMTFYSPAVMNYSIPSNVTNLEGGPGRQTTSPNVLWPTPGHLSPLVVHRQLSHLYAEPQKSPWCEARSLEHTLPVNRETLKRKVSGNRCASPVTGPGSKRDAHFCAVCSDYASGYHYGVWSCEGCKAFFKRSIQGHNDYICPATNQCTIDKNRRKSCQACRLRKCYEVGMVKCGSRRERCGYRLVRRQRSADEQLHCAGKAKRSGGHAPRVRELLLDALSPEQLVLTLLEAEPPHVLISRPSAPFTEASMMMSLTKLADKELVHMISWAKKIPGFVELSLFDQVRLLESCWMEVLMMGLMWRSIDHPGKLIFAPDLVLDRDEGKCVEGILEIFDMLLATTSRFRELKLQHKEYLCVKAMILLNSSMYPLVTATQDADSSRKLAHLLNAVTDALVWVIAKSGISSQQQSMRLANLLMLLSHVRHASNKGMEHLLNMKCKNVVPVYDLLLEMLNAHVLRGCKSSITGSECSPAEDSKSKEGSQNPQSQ

A short description of experiment [9]: qHTS assay to identify small molecule agonists of the estrogen receptor beta (ER-beta) signaling pathway - cell viability counter screen (AID 1259380). Also: potency is read from the fitted curve at half-maximal effect; nearly all actives have a fitted effect of over 30% in size. The essentials:
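Steps: plate ER-beta-UAS-bla HEK293T cells, rest 6 hr; add compounds in DMSO; incubate 16 hr at 37C, 5% CO2; add FRET substrate 2 hr; add CellTiter-Glo, wait 30 min at room temperature; read luminescence.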

Experiment [10] deals with Estrogen receptor (Homo sapiens) (UniProt P03372). Briefly: qHTS assay to identify small molecule agonists of the estrogen receptor alpha (ER-alpha) signaling pathway in the presence of an antagonist (AID 1259383; calls by dose curve; also: top concentration of the series differs between compounds; nearly all actives have a fitted effect of over 15% in size). The essentials: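 Readout was ERE-driven luciferase luminescence in VM7Luc4E2 cells, which express full-length ER-alpha endogenously. Compounds were tested at 15 concentrations for 22hr alongside 10.0nM ICI-182,780 (final concentration).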
Estrogen receptor (Homo sapiens), sequence (P03372 whole entry, looked up): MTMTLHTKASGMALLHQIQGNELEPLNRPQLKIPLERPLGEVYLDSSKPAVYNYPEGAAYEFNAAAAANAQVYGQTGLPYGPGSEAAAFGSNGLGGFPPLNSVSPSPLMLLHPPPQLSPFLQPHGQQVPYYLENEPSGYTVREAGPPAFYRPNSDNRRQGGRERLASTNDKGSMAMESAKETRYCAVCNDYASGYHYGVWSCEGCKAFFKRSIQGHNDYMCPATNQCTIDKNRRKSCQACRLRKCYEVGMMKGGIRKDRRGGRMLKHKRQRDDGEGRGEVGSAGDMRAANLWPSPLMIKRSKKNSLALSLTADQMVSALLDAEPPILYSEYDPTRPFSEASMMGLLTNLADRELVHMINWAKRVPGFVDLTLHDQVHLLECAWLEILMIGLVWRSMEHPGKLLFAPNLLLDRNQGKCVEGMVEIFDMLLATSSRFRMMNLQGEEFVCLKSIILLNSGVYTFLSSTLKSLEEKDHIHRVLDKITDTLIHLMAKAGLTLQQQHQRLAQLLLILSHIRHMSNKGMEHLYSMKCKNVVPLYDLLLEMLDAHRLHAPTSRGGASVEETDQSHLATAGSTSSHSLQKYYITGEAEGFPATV

Experiment [11] is described as follows: qHTS assay to identify small molecule agonists or antagonists of the thyroid stimulating hormone receptor (TSHR) signaling pathway - wild type cell line counter screen (AID 1259384; calls by dose curve). In outline:
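Wild-type HEK293 cells were plated 18 h at 37 C/5% CO2, pin-dosed with compound plus Ro20-1724 medium, held 30 min at room temperature, then given cAMP-d2 and anti-cAMP-cryptate; fluorescence was read after 1 h. Fifteen concentrations, triplicate.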

Experiment [12] concerns the target Androgen receptor (Homo sapiens) (UniProt P10275). Briefly: qHTS assay to identify small molecule antagonists of the androgen receptor (AR) signaling pathway using the MDA cell line in the presence of 0.5 nM R1881 (AID 1259243). Also: nearly all actives have a fitted effect of over 50% in size. Also: potency is read from the fitted curve at half-maximal effect. The essentials: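 Antagonist mode quantitative HTS in MDA-kb2 MMTV-luciferase cells, agonist R1881 at 0.5 nM final, 16 hr exposure at 37C and 0% CO2, luminescent detection.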

Experiment [13] is described as follows: qHTS assay to identify small molecule HDAC inhibitors - cell viability counter screen (AID 1259365). Also: series mostly up to about 92 µM; nearly all actives have a fitted effect of over 50% in size. In outline:
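After overnight seeding at 1,500 cells per well, wild-type HCT-116 cultures took up compounds in DMSO for 2hr at 37 C. Viable cell content came from luminescence with CellTiter-Glo.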

Experiment [14] in a line: qHTS assay to identify small molecule antagonists of the sonic hedgehog signaling (Shh) pathway - cell viability counter screen (AID 1259367). Also: nearly all actives have a fitted effect of over 55% in size. Also: potency is read from the fitted curve at half-maximal effect. In outline: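 Conditioned medium drove Shh signaling in 3T3 Gli1-Luc cells exposed to compounds at 37C and 5% CO2. Viability was determined from CellTiter-Fluor fluorescence, with reagent incubated 1 hr after 23 hr of treatment.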

The target of experiment [15] is Estrogen receptor beta (Homo sapiens) (UniProt Q92731). Briefly: qHTS assay to identify small molecule antagonists of the estrogen receptor beta (ER-beta) signaling pathway (AID 1259378; active = well fitted inhibition curve with a large enough effect in the signal ratio in the repeat runs, not every such curve was filed as active; the % refers to the signal ratio; also: potency is read from the fitted curve at half-maximal effect). The essentials: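 ER-beta-UAS-bla HEK293T (GripTite) cells in 2% charcoal-stripped FBS medium were preincubated 6 hr at 37C, dosed with compound, then stimulated with 1 nM E2 (final) for 16 hr; beta-lactamase reporter read by B/G FRET fluorescence after 2 hr substrate loading.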

Experiment [16] deals with Androgen receptor (Homo sapiens) (UniProt P10275). Briefly: qHTS assay to identify small molecule agonists of the androgen receptor (AR) signaling pathway in the presence of an antagonist (AID 1259381; calls by dose curve; also: nearly all actives have a fitted effect of over 15% in size). In outline:
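Reporter-gene luminescence from MDA-kb2 cells exposed 16hr at 37C (0% CO2) to 15-point compound titrations with 3.0uM final nilutamide as AR antagonist.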

A short description of experiment [17]: qHTS assay to identify small molecule antagonists of the estrogen receptor beta (ER-beta) signaling pathway - cell viability counter screen (AID 1259382). Also: nearly all actives have a fitted effect of over 55% in size. Also: potency is read from the fitted curve at half-maximal effect. The essentials:
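Viability is scored by CellTiter-Glo luminescence (30 min, room temperature) in ER-beta-UAS-bla HEK293T wells already read for reporter fluorescence. Compound exposure lasts 16 hr at 37C alongside 1nM 17-beta-estradiol in charcoal-stripped serum medium.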

Experiment [18] is described as follows: qHTS assay to identify small molecule agonists of the androgen receptor (AR) signaling pathway in the presence of an antagonist - cell viability counter screen (AID 1259379). Also: nearly all actives have a fitted effect of over 25% in size. Also: potency is read from the fitted curve at half-maximal effect. The essentials: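 Nilutamide-containing (3.0uM final) MDA-kb2 cultures, 3,000 cells/well, were treated with compounds across 15 concentrations. After 16 hr at 37C with no CO2, cell viability was determined by CellTiter-Fluor fluorescence in the luciferase assay wells.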

Experiment [19] deals with Thyrotropin receptor (Homo sapiens) (UniProt P16473). Briefly: qHTS assay to identify small molecule antagonists of the thyroid stimulating hormone receptor (TSHR) signaling pathway (AID 1259385; calls by dose curve; also: nearly all actives have a fitted effect of over 20% in size). In outline:
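TSHR-HEK293 cells were plated and held 18 h at 37C/5% CO2, then given compound plus Ro20-1724 and stimulated with TSH at 1.5 ng/mL final. After 30 min at room temperature, cAMP was detected with cAMP-d2/anti-cAMP-cryptate (1 h) by fluorescence.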

Records with an inconclusive call do not appear. Activity calls are given as the source filed them. Unless noted, calls follow the shape of the dose curve; as a rule, active = well fitted curve in the direction sought with a large enough effect in the repeat runs; inconclusive = weak or mixed curves; inactive = no such curve, though single readings can be large; an effect the other way counts as inactive or inconclusive.

Androgen receptor (Homo sapiens), sequence (P10275 whole entry, looked up): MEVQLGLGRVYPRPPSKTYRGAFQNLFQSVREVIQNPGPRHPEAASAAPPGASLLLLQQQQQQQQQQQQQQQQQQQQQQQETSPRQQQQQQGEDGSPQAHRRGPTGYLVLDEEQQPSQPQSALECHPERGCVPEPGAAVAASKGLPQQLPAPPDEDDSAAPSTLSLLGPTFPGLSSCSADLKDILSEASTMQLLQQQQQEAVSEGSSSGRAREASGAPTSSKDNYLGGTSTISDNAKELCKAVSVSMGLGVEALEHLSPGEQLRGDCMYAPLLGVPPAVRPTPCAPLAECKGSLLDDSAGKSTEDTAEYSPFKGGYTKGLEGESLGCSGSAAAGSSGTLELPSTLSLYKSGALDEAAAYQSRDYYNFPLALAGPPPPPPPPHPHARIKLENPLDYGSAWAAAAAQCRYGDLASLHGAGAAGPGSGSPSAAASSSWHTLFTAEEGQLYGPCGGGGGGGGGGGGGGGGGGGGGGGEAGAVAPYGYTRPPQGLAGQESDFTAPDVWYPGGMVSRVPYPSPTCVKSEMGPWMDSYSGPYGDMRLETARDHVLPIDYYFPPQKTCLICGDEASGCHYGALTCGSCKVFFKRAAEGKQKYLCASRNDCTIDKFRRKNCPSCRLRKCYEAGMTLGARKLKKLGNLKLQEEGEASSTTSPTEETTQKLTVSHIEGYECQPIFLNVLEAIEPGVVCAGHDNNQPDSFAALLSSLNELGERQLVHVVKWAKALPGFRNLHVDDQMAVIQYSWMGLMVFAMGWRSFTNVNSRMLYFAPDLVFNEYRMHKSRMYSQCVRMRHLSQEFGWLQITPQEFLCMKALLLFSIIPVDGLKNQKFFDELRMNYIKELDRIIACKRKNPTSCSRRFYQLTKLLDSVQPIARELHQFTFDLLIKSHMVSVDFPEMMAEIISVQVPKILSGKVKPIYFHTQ
Thyrotropin receptor (Homo sapiens), sequence (P16473 whole entry, looked up): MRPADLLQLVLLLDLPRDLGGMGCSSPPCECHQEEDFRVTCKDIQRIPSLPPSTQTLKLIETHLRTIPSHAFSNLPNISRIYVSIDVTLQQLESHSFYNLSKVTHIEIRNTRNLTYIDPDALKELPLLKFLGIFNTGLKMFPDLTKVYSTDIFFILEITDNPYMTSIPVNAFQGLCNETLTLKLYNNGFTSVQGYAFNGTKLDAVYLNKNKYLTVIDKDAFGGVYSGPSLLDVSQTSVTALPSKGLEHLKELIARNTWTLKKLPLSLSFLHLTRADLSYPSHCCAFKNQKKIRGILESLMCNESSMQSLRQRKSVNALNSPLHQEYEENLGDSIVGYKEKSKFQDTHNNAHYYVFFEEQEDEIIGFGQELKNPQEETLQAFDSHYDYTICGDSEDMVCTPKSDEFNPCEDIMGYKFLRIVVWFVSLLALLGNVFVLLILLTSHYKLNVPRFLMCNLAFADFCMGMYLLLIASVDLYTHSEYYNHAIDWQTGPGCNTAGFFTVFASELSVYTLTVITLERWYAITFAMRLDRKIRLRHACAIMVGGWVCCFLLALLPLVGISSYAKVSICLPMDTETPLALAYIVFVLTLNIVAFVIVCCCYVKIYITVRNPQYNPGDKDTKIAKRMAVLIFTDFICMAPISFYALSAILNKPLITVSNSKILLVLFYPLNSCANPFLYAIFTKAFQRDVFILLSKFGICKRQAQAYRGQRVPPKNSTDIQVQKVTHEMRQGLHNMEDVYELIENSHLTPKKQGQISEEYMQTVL

As for `O=C1Cc2cc(CCN3CCN(c4nsc5ccccc45)CC3)c(Cl)cc2N1`, the Potency result in experiment [1], in [2], in experiment [3], in experiment [4], in [6] and in experiment [8] was “inactive” throughout. In addition, in experiment [10], the Potency entry was “inactive”. Besides, the figures for the Potency in [5], in [7] and in experiment [9] were 23.7 µM (active), 29.8 µM (active) and 23.7 µM (active), respectively. Further, the compound was classed as inactive in experiment [11].
Turning to `OCCN1CCN(CC/C=C2/c3ccccc3Sc3ccc(C(F)(F)F)cc32)CC1`, the Potency entry in experiment [1], in experiment [2], in [4], in experiment [13], in [14] and in experiment [6] was “inactive” throughout. Also, the Potency entry in experiment [8], in [16] and in experiment [10] was “inactive” in each case. Also, the Potency in experiment [12] is 26.6 µM (active); in [3], 10 µM (active); in experiment [5], 21.1 µM (active); in [15], 11.9 µM (active); in experiment [9], 21.1 µM (active); in experiment [17] it was 26.6 µM (active). In experiment [11], the compound was classed as inactive.
On to `NNC(=O)c1cccc(C(=O)NN)c1`, for which the Potency entry in [1], in [12], in [4], in experiment [13], in experiment [5] and in experiment [14] was “inactive” throughout. In addition, the Potency entry in [6], in experiment [7], in [18], in [16], in experiment [17] and in experiment [10] was “inactive” each time.
Take `Cc1cc(O)c(C(C)(C)C)cc1C(C)(C)C`: the Potency result in experiment [1], in experiment [4], in experiment [6], in experiment [16] and in [10] was “inactive” in each case. For the same compound, the Potency in [12] is 61.1 µM (active); in experiment [2], 54.5 µM (active); in experiment [5] it was 61.1 µM (active); in [14] it was 61.1 µM (active); in [7], 48.6 µM (active); in [9], 54.5 µM (active). Besides, in experiment [17], the Potency was 61.1 µM (active). In experiment [11], the compound was called inactive.
Consider `O=C(Nc1cccc(C(F)(F)F)c1)c1cc(Br)cc(Br)c1O`, for which the Potency result in experiment [1], in experiment [3], in experiment [5], in experiment [6] and in experiment [10] was “inactive” in each case. Also, the Potency is 4.86 µM (active) in experiment [2]; 3.86 µM (active) in experiment [4]; 1.72 µM (active) in [7]; 4.33 µM (active) in experiment [18]; 24.3 µM (active) in experiment [9]; 27.3 µM (active) in experiment [17]. In experiment [11], the compound was called inactive.
For `O=c1[nH]sc2cc(Cl)ccc12`, the Potency result in experiment [1], in [4], in experiment [13], in experiment [14], in [6] and in experiment [7] was “inactive” in each case. For the same compound, the Potency entry in experiment [18], in experiment [16], in [10] and in [19] was “inactive” each time. Further, the Potency in experiment [12] is 0.001 µM (active); in experiment [9], 11.9 µM (active). Also, the call in [11] was inactive.
Consider `Oc1ccc(C2(c3ccc(O)cc3)CC3CC2C2CCCC32)cc1` (configuration not stated), for which the Potency result in [1], in [4], in [13], in experiment [6], in experiment [16] and in experiment [10] was “inactive” each time. The Potency is 52.3 µM (active) in experiment [12]; 0.117 µM (active) in experiment [2]; 58.7 µM (active) in experiment [5]; 26.2 µM (active) in [9]; 26.2 µM (active) in experiment [17].
With `CN1CCN(CCC(=O)N2c3ccccc3Sc3ccc(C(F)(F)F)cc32)CC1`, the Potency result in experiment [1], in experiment [2], in [4], in [13], in experiment [6] and in [16] was “inactive” each time. Besides, the Potency entry in [10] was “inactive”. Also, the Potency was 3.35 µM (active) in [7]; 21.1 µM (active) in experiment [15]; 29.8 µM (active) in [18]; 13.3 µM (active) in experiment [9]; 16.8 µM (active) in experiment [17]. Further, in experiment [11], the result was inactive.
For `C=C(C)C(=O)OCC(O)COc1ccc(C(C)(C)c2ccc(OCC(O)COC(=O)C(=C)C)cc2)cc1` (configuration not stated), the Potency in experiment [1] is 27.3 µM (active); in [2], 21.7 µM (active); in experiment [7], 48.6 µM (active); in experiment [18], 30.6 µM (active); in [9] it was 61.1 µM (active). For the same compound, the Potency entry in experiment [4], in [13], in experiment [5], in [6] and in experiment [10] was “inactive” in each case. Further, the compound was classed as inactive in [11].

The values above are taken from PubChem BioAssay (Tox21).
